Most compounds without a hit are left out; they make up all but 2.6% or so of the library.
Peg3 prom inh: Peg3 promoter activity inhibition | HeLa PEG-Prom luciferase reporter, luminescence, overnight | inhibition, % at 20 µM | 1.7% of 360,000 active;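 active = inhibition of at least 50% at 20 µM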
HIF-2a inh: HIF-2a inhibition. 786-0 RCC cells HIF-2a reporter, luciferase luminescence, overnight. inhibition, % at 18.8 µM. 0.72% of 360,000 active. AID 624352;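 active = inhibition of the luminescence signal of 40% or more relative to plate controls, in a single-dose primary screen at 18.75 µM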
CF NFkB inh: cystic fibrosis NF-kB activation inhibition. inhibition, % at 5 µM. KKLEB NF-kB-GFP reporter, PAF-induced, GFP fluorescence overnight. 0.86% of 360,000 active. AID 588850;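 active = at least 50% inhibition at 5 µM, scaled per plate between neutral and stimulator controls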;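 note: PAF is a Pseudomonas aeruginosa culture filtrate used as stimulus; plate controls were PAF-stimulated DMSO wells for no effect and unstimulated DMSO wells for full effect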
Shn3 inh set2: Schnurri-3 reporter inhibition in Clone20 osteoblasts. 0.52% of 360,000 active. Clone20 osteoblast Shn3 3'UTR firefly luciferase, 24 h. inhibition, % at 12.5 µM;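 active = mean inhibition of at least 75% with every replicate also reaching 75%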;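 note: 0% = median of neutral control wells and 100% = pilot-screen positive control compound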
KKLEB tox: reduces viability of KKLEB cystic fibrosis airway cells; KKLEB CF airway cells viability, ATPlite luminescence, overnight; stronger effect = lower value; cells stimulated with P. aeruginosa culture filtrate; activity change (cytotoxicity), % at 5 µM; 0.36% of 360,000 active; AID 602141;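 active = corrected activity change at or below -50% at 5 µM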
Active calls of the source: *; . = no result shown; ! = not active in a repeat.

SMILES	Peg3 prom inh	HIF-2a inh	CF NFkB inh	Shn3 inh set2	KKLEB tox
Cc1ccc(NC(=O)c2cc(-n3cnnc3)ccc2Cl)cc1	6	9	-8	-40	6
O=C(NCC1CCCO1)c1cccc2c1C(=O)c1ccc(N3CCC(Cc4ccccc4)CC3)cc1S2(=O)=O (stereo not drawn)	63*	27	-5	18	10
CN(C)CCCN(C(=O)/C=C/c1cccs1)c1nc2ccc(F)cc2s1	-10	6	45	-27	-30
COc1cc(C(=O)N2CCC(NC(=O)C(Cc3ccccc3)NC(C)=O)CC2)cc(OC)c1OC (stereo not drawn)	58*	7	-5	-34	3
O=C(O)c1ccc(Cl)c(S(=O)(=O)N(Cc2ccccc2)c2ccc(Cl)cc2)c1	1	9	-17	-25	8
COc1ccc(CN2CCC(N(CCc3ccccc3)Cc3ccccc3)CC2)c(OC)c1	63*	19	26	89*	-9
CC1(c2ccccc2)CC(C)(C)N2C(=O)/C(=C3\SC(=S)NC3=O)c3cccc1c32 (stereo not drawn)	37	9	61*	31	-25
CCOc1cc(/C=N/NC(=O)Cc2ccc(C(F)(F)F)cc2[N+](=O)[O-])c(Br)cc1OC	35	7	-6	23	-15
O=C(O)CC/C(=C\c1ccc(N2CCCC2)c([N+](=O)[O-])c1)c1nc2ccccc2s1	5	3	-2	-2	-1
NC(=O)c1ccc(Nc2nc(C(N)c3ccccc3Cl)cs2)cc1 (stereo not drawn)	29	26	-4	3	-4
O=C(N/N=C/c1ccc([N+](=O)[O-])o1)c1cc2c(ccc3ccccc32)o1	54*	-7	-18	14	-12
Cc1cccc(NS(=O)(=O)c2ccc(NC(=O)N3CCCCC3)cc2)c1	-11	12	-21	65	2
COc1ccc(NC(=O)c2cccc(NC3=NC4CS(=O)(=O)CC4S3)c2)cc1Cl (stereo not drawn)	-6	-3	2	-1	-7
CC(=O)Nc1ccc(NC(=O)C(C)OC(=O)CCCOc2ccc(Cl)c(C)c2)cc1 (stereo not drawn)	10	9	8	10	-5
CC(Sc1cccc[n+]1[O-])c1ccccc1 (stereo not drawn)	7	12	-7	0	-9
O=C(/C=C/c1ccccc1)c1ccccc1	-24	-62	-7	-54	-4
COc1ccc(/C=C/c2c([N+](=O)[O-])c(=O)n(C)c(=O)n2C)c(OC)c1	3	30	22	-30	3
CCc1ccc(/C=C/C(=O)c2ccc(S(=O)(=O)N(C)C)cc2)cc1	54*	13	15	26	-12
NC(=O)c1cccc(Nc2nc(C(N)CCc3ccccc3)cs2)n1 (stereo not drawn)	1	13	9	19	-18
Cc1ccc(N/C=C/C(=O)c2cccs2)cc1	15	-35	-30	10	-54*
Cc1cc(NC(=S)NC(=O)c2ccccc2)ccc1-c1cc2ccccc2oc1=O	0	8	56*	37	-61*
Oc1cccc(C(O)CNCc2ccc(OCc3ccc(Cl)cc3Cl)cc2)c1 (stereo not drawn)	93*	0	-6	23	-16
CC(Nc1nc(N2CCNCC2)nc2ccccc12)c1ccccc1 (stereo not drawn)	102*	30	-3	-7	-7
O=C(Nc1nc2cc3c(cc2s1)OCCO3)c1ccc([N+](=O)[O-])o1	49	-197	83*	-15	-44
CCCc1ccc(C(=O)NNC(=O)c2ccc(Cl)cc2)cc1	-14	-24	-3	-23	-5
SMILES	Peg3 prom inh	HIF-2a inh	CF NFkB inh	Shn3 inh set2	KKLEB tox
O=[N+]([O-])c1cccnc1Oc1ccc(F)cc1	7	11	-5	-23	-2
S=C(NCc1ccccc1)C(=S)NCc1ccccc1	-37	-81	6	19	-15
Cc1ccc(S(=O)(=O)N2C(c3ccccc3)CC(=O)C3CN(S(=O)(=O)c4ccc(Cl)cc4)C(c4ccccc4)CC32)cc1 (stereo not drawn)	.	2	.	.	.
COc1ccc(-c2c(-c3ccc(O)cc3O)n[nH]c2C(F)(F)F)cc1	0	16	-8	17	0
Cc1c(C(=O)NCC2COc3ccccc3O2)oc2ccc(S(=O)(=O)N3CCOCC3)cc12 (stereo not drawn)	73*	4	-4	28	-21
CCOC(=O)N1CCN(C(=O)c2ccc3c(c2)N(C)C(=O)/C(=C\c2ccc(OCC)c(OC)c2)S3)CC1	53*	14	28	46	-16
CCN1CCN(Cc2ccc(NC(=O)c3cc(NC(=O)c4cnnc5ccccc45)cc(OC)c3)cc2C(F)(F)F)CC1	100*!	-3	34	16	-12
NC(=O)C1(N2CCCCC2)CCN(C(=S)NC2CCCC2)CC1	11	10	15	11	-1

Screening data deposited in PubChem by several laboratories.
